# The campaign covered roughly 52,000 compounds. About 4,300 (8.3%) were called active. No stated cut-off is given here; in the data, active means survival mostly below about 52% (no sharp cut-off); inactive means mostly above about 56%. This excerpt belongs to a sample that is enriched for actives.
# System: DeltatarO mutant
# Assay: growth inhibition of S. aureus wild type versus tarO mutant, primary screen, teichoic acid synthesis inhibitors, RN4220, OD600 (AID 463173)
# Settings: OD600, 18 h, hits give low values, screened at 18.75 µg/mL (by protocol)
row,Compound,survival
1,Cc1ccc(Nc2c(-c3ccsc3)nc3c(C)cccn23)cc1,20% (active)
2,C=CCSc1nnc(-c2ccccc2)n1-c1ccccc1,103% (inactive)
3,Cc1ccc(-c2nc3ccccc3[nH]2)cc1NC(=O)C(C)C,70% (inactive)
4,CCOC(=O)c1ccccc1NC(=O)N(Cc1ccc(C)cc1)Cc1cccn1-c1nnc(N2CCCC2=O)s1,118% (inactive)
5,O=C(O)CNC(=O)c1sc2ccccc2c1Cl,84% (inactive)
6,CCOC(=O)C1CCN(C(c2ccc(OCC)cc2)c2c(O)cc(C)n(CCOC)c2=O)CC1 (stereo unspecified),67% (inactive)
7,CC(C)=CCC(C)(C)CNc1ccc(C)cc1,66% (inactive)
8,COc1ccc(S(=O)(=O)N2CCN(Cc3nc4ccc(C)cc4o3)CC2)cc1,84% (inactive)
9,O=C1c2[nH]nc(-c3ccccc3O)c2C(c2cccc(OCc3ccccc3)c2)N1CCCO (stereo unspecified),56% (active)
10,Cc1ccc(C(=O)CC2(O)C(=O)N(CCc3ccccc3)c3ccc(Br)cc32)cc1 (stereo unspecified),39% (inactive)
11,Cc1ccc(S(=O)(=O)c2nc(-c3ccccc3)oc2N2CCCCCC2)cc1,22% (active)
12,Cc1cc(Nc2cccc(C(F)(F)F)c2)nc2ccc(NC(=O)Cc3ccc(Cl)cc3)cc12,101% (inactive)
13,COc1ccc(NC(=O)CCSc2nc(-c3ccco3)cc(C(F)(F)F)n2)cc1OC,50% (inactive)
14,COc1cccc(CNC(=O)CSc2nc3ccccc3nc2Cc2ccc(C)cc2)c1OC,74% (inactive)
15,O=S(=O)(NCCc1nnc2ccc(SCc3cccc(Cl)c3)nn12)c1ccccc1,58% (inactive)
16,COC(=O)c1cc2oc3ccccc3c2n1Cc1cccc(C)c1,31% (active)
17,COc1cccc(/C=N/c2nc3ccccc3n2C)c1O,122% (inactive)
18,O=C(CSc1oc(-c2ccccc2)nc1S(=O)(=O)c1ccc(Cl)cc1)c1ccccc1,44% (active)
19,CCOC(=O)c1c(Nc2cccc(C)c2)nnc(-c2ccccc2)c1-c1ccccc1,-4% (active)
20,O=C(CSc1nc(=O)n(Cc2ccncc2)c2c1CCC2)Nc1ccc(F)cc1F,78% (inactive)
21,Cc1csc2nc(COC(=O)COc3ccccc3F)cc(=O)n12,64% (inactive)
22,CC(C)c1ccc2occ(CC(=O)Nc3ccccc3Cl)c2c1,85% (inactive)
23,CCOC(=O)CCCN1C(=O)CCn2nc(-c3cn(C)c4ccccc34)cc21,69% (inactive)

row,Compound,survival
1,O=C(CCS(=O)(=O)c1nc(-c2ccc3c(c2)OCO3)cc(C(F)(F)F)n1)Nc1ccc(Br)cc1,94% (inactive)
2,COCCCNC(=O)CSC1=Nc2ccccc2C2=NC(CCC(=O)NCc3ccccc3OC)C(=O)N12 (stereo unspecified),78% (inactive)
3,Cc1ccc(C(=O)N2CCCn3c2nc2ccccc23)cc1,70% (inactive)
4,Cc1cc(C)n(C2CC(=O)N(N(C)C)C2=O)n1 (stereo unspecified),92% (inactive)
5,COc1ccc(CCNc2nc3cc(OC)c(OC)cc3c3nc(-c4cccnc4)nn23)cc1OC,117% (inactive)
6,CCCn1ccc2c(OCC(=O)Nc3ccccc3C(=O)OCC)cccc2c1=O,94% (inactive)
7,COc1ccc(CNC(=O)c2ccc3c(c2)CCN3S(=O)(=O)c2ccc(C)cc2)cc1,55% (inactive)
8,CCOC(=O)c1c(NC(=O)CC)sc(C(=O)OC)c1C,75% (inactive)
9,CC1(C)CC(NC(=O)CCCC(=O)O)CC(C)(C)N1,81% (inactive)
10,COc1cccc(N2CCN(C(=O)c3ccc4nc(N5CCC(C)CC5)sc4c3)CC2)c1,62% (inactive)
11,Cc1cc(NC(=O)c2cccn2-c2nnc(N3CCCCC3)s2)ccc1Br,117% (inactive)
12,CCOc1ccc(N2CC(NC(=O)Cc3ccccc3)CC2=O)cc1 (stereo unspecified),135% (inactive)
13,CCc1[nH]nc2c1C1(C(=O)Nc3ccc(Cl)cc31)C(C#N)=C(N)O2 (stereo unspecified),78% (inactive)
14,COc1cc([C@@H]2Nc3c(F)cccc3[C@@H]3C=CC[C@@H]32)cc(Br)c1OC,55% (inactive)
15,COc1ccc(Nc2ncnc3c2nc2n3CCCC2)cc1Cl,80% (inactive)
16,Cc1cc(C)cc(OCC(=O)Nc2c(C(=O)c3ccccc3)oc3ccccc23)c1,92% (inactive)
17,COc1ccc(C)cc1Nc1c2c(nc3ccccc13)CCC2,85% (inactive)
18,CCCCN(CC)C(=O)CSc1nc2n[nH]c(C)c2c(=N)n1-c1cccc(Cl)c1,17% (active)
19,CCCCN(C)c1ncnc2c1cnn2-c1cccc(Cl)c1,101% (inactive)
20,Cc1cccc(N2CCN(c3ncnc4c3nc3n4CCCCC3)CC2)c1C,95% (inactive)
21,COc1ccc2c(c1)CCc1c(C(=O)Nc3c(C)nn(Cc4ccccc4)c3C)noc1-2,118% (inactive)
22,O=C(Nc1ccc(F)cc1Cl)c1cnc(N2CCOCC2)c2ccccc12,104% (inactive)
23,S=c1nc(Cc2cccs2)[nH]c2ccccc12,100% (inactive)

# Source: PubChem BioAssay AID463173 (ICCB-Longwood Screening Facility, Harvard Medical School, 2010)
